Molecules are shown by their SMILES. A number with no mark means an inactive call. Inconclusive results are not listed. Active and inactive are the calls of the source. Unless noted, the call rests on the fitted dose curve; in most records, active means well fitted curve in either direction with a large enough effect (not every such curve was filed as active); inconclusive means small, poorly fitted or top-dose-only effect, or another doubt; inactive means flat fitted curve, though single readings scatter. Some results are limits rather than exact numbers.

The nature of test [1]: AP1 Signaling Pathway (AID 357).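 Further: ME-180 reporter cells stimulated with EGF at its EC50 level; on the % scale 0 is the no-effect control and ±100 the full control effect.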 The note with it: ME-180 AP-1-bla reporter, EGF-induced, beta-lactamase ratio, 5 h; at 17.2 µM (top of the series) unless noted. In a few lines:
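Modulation of EGF-driven AP-1 transcription was assessed with a beta-lactamase reporter in ME-180 cells. Compound and EC50 EGF were co-incubated 5 hours at 37 °C before 2.5-hour CCF4 loading at room temperature and dual-emission reading.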

The nature of test [2]: NFAT Signaling Pathway (AID 444).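 Further: carbachol stimulus at about its EC50 of 1 µM final; on the % scale 0 is the no-effect control and ±100 the full control effect.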 The note with it: Jurkat NFAT-bla M1, carbachol, beta-lactamase ratio, 5 h; at 17.2 µM (top of the series) unless noted. The procedure, abridged: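 Read-out: CCF4 FRET ratio (460 nm/530 nm) after 1 h RT dye loading, used for %activity and AC50 from titration series. Cells: Jurkat NFAT-β-lactamase/M1 line, treated with compound plus 1 uM carbachol for 5 h, 37 °C.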

Test [3] is described as follows: Stat Signaling Pathway (AID 446).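 Further: ME-180 cervical cancer cells given 40 pM IL-6 alongside compound; SIE-controlled beta-lactamase reporter measured as 460/530 nm FRET emission ratio; on the % scale 0 is the no-effect control and ±100 the full control effect.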 Particulars: ME-180 (cervical carcinoma) SIE beta-lactamase reporter, IL-6 stimulated, 5 h; at 17.2 µM (top of the series) unless noted. In a few lines:
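ME-180 SIE-bla cells; overnight plating; cpd + IL-6 40 pM, 5 h, 37 C; LiveBLAzer 2.5 h RT; 460/530 nm emission ratio. Normalized to 300 pM IL-6 and 125 nM JAK inhibitor controls.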

The target in test [4] is Glucocorticoid receptor (Homo sapiens) (UniProt P04150). The experiment in a line: GR-GFP Redistribution (AID 450;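 active means compounds whose dose series gives a full or clear partial fitted curve of increased nuclear translocation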; further: potency means the concentration at half of the fitted maximal effect).
Glucocorticoid receptor (Homo sapiens), sequence (P04150 whole entry, looked up): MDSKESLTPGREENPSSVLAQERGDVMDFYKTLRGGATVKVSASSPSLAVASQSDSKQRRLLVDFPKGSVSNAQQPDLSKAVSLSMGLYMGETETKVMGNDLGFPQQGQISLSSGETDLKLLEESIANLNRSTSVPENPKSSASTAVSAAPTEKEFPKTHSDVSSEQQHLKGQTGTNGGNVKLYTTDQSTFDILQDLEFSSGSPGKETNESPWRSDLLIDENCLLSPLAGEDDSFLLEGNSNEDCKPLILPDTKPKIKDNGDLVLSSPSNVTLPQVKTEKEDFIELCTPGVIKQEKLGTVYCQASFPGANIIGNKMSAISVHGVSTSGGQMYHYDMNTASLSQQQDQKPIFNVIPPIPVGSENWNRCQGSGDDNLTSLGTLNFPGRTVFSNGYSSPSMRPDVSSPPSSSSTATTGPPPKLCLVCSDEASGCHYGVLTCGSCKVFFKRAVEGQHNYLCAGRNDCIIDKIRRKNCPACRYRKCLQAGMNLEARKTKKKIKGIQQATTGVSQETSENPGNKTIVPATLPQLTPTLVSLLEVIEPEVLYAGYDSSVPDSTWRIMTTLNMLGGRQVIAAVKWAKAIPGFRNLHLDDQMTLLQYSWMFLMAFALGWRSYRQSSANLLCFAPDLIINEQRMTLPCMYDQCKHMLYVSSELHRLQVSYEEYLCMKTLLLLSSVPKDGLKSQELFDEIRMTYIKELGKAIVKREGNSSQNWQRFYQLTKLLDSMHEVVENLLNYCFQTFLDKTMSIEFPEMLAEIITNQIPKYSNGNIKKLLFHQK

In the case of `CC1(C)CC(NC(=O)C23CCC(C)(/C(=N/O)C2)C3(C)C)CC(C)(C)N1` (stereo unspecified), the activity change, negative = inhibition in test [1] is 1.22%; in test [2] it was 10.5%. In addition, in test [3], the activity, negative = inhibition is 0.446%. In test [4], the Potency is > 20.6 µM.

Regarding `CCOC(=O)c1c(C)cccc1OCC(N)=O`, the activity change, negative = inhibition in test [1] is -9.84%; in test [2] it was 0.392%. Further, the activity, negative = inhibition in test [3] was -2.4%. Further, in test [4], the Potency is > 20.6 µM.

For `Cc1cc(=O)n(CCC(=O)O)c2ccccc12`, the activity change, negative = inhibition was 4.89% in test [1] and 1.73% in test [2]. In addition, the activity, negative = inhibition in test [3] was 3.32%. Also, the Potency in test [4] was > 20.6 µM.

As to `Clc1cccc(-c2nn3c(-c4cccc(Cl)c4)nnc3s2)c1`, the activity change, negative = inhibition is -10.3% in test [1] and 1.34% in test [2]. For the same compound, the activity, negative = inhibition in test [3] was 2.11%. The Potency in test [4] is > 20.6 µM.

As for `CCOC(=O)C1Cc2c([nH]c3ccccc23)C(C)N1` (stereo unspecified), the results for the activity change, negative = inhibition in test [1] and in test [2] were -10.7% and 2.1%, respectively. Further, the activity, negative = inhibition in test [3] was -9.52%. Moreover, the Potency in test [4] is > 20.6 µM.

For `CCC1(C)Cc2c(sc3nc4n(c(=O)c23)CCS4)CO1` (stereo unspecified), the activity change, negative = inhibition in test [1] is -20.5%; in test [2], -16.6%. Further, the activity, negative = inhibition in test [3] is -2.05%. In addition, the Potency in test [4] was > 20.6 µM.

With `CC(=O)C1=C(O)C(=O)N(c2ccc(S(N)(=O)=O)cc2)C1c1ccccc1F` (stereo unspecified), the activity change, negative = inhibition in test [1] was -4.17%; in test [2] it was 5.76%. Also, in test [3], the activity, negative = inhibition was -0.593%. Further, the Potency in test [4] was > 20.6 µM.

In the case of `COc1ccccc1C(=O)NCC(=O)n1nc(C)cc1C`, the figures for the activity change, negative = inhibition in test [1] and in test [2] were -3.59% and -5.21%, respectively. Besides, the activity, negative = inhibition in test [3] was 10.4%. The Potency in test [4] was > 20.6 µM.

With `CCOC(=O)Cn1c(SC)nc2sc3c(c2c1=O)CC(C)(C)OC3`, the values for the activity change, negative = inhibition in test [1] and in test [2] were 3.62% and 10.2%, respectively. In addition, the activity, negative = inhibition in test [3] was -3.19%. In addition, in test [4], the Potency was > 20.6 µM.

Take `COC(=O)c1[nH]c2cc(OC)ccc2c1NC(=O)CN1CCC(C(N)=O)CC1`: the values for the activity change, negative = inhibition in test [1] and in test [2] were -3.69% and -2.98%, respectively. For the same compound, the activity, negative = inhibition in test [3] was 0.718%. For the same compound, the Potency in test [4] is > 20.6 µM.

In the case of `CC(C)(C)c1ccc(C(=O)C=[N+]=[N-])cc1`, the activity change, negative = inhibition is 0.479% in test [1] and 1.56% in test [2]. Besides, the activity, negative = inhibition in test [3] was 4.94%. Moreover, in test [4], the Potency was > 20.6 µM.

On to `Oc1oc(-c2ccccc2)nc1C=NCc1ccncc1`, for which the activity change, negative = inhibition in test [1] was 1.8%; in test [2] it was -8.61%. Further, the activity, negative = inhibition in test [3] is 22.7%. Also, the Potency in test [4] was > 20.6 µM.

Regarding `O=S(=O)(c1ccccc1)N1CCC(N2CCN(c3ccccc3)CC2)CC1`, the results for the activity change, negative = inhibition in test [1] and in test [2] were -9.33% and 6.66%, respectively. In addition, in test [3], the activity, negative = inhibition was 5.78%. Also, the Potency in test [4] is > 20.6 µM.

For the compound `Cc1cccc(NC(=O)c2cc(N3CCOCC3)nc3ccccc23)c1`, the figures for the activity change, negative = inhibition in test [1] and in test [2] were -7.76% and 28.7%, respectively. Further, in test [3], the activity, negative = inhibition is -0.239%. For the same compound, the Potency in test [4] is > 20.6 µM.

In the case of `COC(=O)c1nn2c(C(F)(F)F)cc(-c3ccc(Br)o3)nc2c1Br`, the activity change, negative = inhibition is 0.345% in test [1] and -16.6% in test [2]. Besides, the activity, negative = inhibition in test [3] is 0.255%. Also, the Potency in test [4] was > 20.6 µM.

Turning to `Cc1cc(C)c(NC(=O)OCCN2CCOCC2)c(C)c1`, the values for the activity change, negative = inhibition in test [1] and in test [2] were 4.21% and -5.81%, respectively. The activity, negative = inhibition in test [3] was 5.25%. In test [4], the Potency was > 20.6 µM.

Turning to `O=C(CCC(=O)CCN1CCCCC1)CCN1CCCCC1`, the values for the activity change, negative = inhibition in test [1] and in test [2] were 13.9% and -120% (active), respectively. Besides, in test [3], the activity, negative = inhibition is 1.96%. The Potency in test [4] is > 20.6 µM.

As to `C/C(NC(=O)c1cccs1)=C1\C(=O)C[C@@H]2[C@H]1C2(C)C`, the activity change, negative = inhibition in test [1] is -9.31%; in test [2], -25.4%. In test [3], the activity, negative = inhibition was -12.2%. For the same compound, in test [4], the Potency was > 20.6 µM.

With `Cn1c(=O)c2c(nc(NCc3ccc4c(c3)OCO4)n2Cc2ccccc2)n(C)c1=O`, the figures for the activity change, negative = inhibition in test [1] and in test [2] were -13.1% and 6.4%, respectively. In addition, the activity, negative = inhibition in test [3] was -25%. For the same compound, the Potency in test [4] is > 20.6 µM.

Source of the values: PubChem BioAssay (NCATS).
